The list is not random: actives were taken first. Their share in the collection is about 32%.
CYP2C19 inhib: inhibitors of human CYP2C19. P33261. CYP2C19 Supersomes, luciferin-H EGE luminescence, 30 min. inhibition, % at 5 µM. hit rate 21% among 96,000. AID 778;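 active = CYP2C19 inhibition above a set limit at 5 µM in the primary screen, cut at about 50% in these data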
Target sequence (P33261 whole entry, looked up): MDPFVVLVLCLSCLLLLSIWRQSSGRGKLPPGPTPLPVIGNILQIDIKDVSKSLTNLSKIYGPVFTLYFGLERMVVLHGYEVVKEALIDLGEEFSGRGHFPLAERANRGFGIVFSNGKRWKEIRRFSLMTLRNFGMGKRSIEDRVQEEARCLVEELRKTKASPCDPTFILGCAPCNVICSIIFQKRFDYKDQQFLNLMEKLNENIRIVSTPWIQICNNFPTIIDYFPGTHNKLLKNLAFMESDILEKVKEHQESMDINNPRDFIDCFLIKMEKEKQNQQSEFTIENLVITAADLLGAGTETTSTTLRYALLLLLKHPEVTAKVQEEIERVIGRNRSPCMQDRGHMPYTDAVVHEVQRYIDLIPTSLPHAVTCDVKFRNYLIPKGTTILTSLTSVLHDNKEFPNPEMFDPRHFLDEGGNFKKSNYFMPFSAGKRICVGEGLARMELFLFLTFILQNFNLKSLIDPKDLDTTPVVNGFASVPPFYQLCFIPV
CYP2C19 activ: activators of human cytochrome P450 2C19; 96,000 tested, under 10 active; activation factor at 5 µM; P33261; recombinant CYP2C19, luciferin-H EGE luminescence; hits give high values; 0 = fully inhibited enzyme, 1 = untreated enzyme;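 active = activation factor of at least 2 at 5 µM in the primary screen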
CYP2C9 inh: blocks human cytochrome P450 2C9; AID 777; P11712; CYP2C9 Supersomes, luciferin-H conversion, luminescence; hit rate 20% among 96,000; inhibition, % at 5 µM;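 active = blocking of liver enzyme CYP2C9 beyond about 50% at 5 µM, limit read from the data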
PostGolgi ctrl: inhibits growth of the yeast control strain; efflux-deficient yeast background strain, growth absorbance A615, 16 h; inhibition, % at 10 µM; hit rate 5% among 98,000; AID 738
CYP2C9 act: CYP2C9 (human) activation; recombinant CYP2C9, luciferin-H conversion, luminescence; hits give high values; factor 1 = untreated enzyme, 0 = blocked; activation factor at 5 µM; hit rate 1.4% among 96,000; AID 1024;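 active = activation factor of 2 or more for CYP2C9 at a 5 µM dose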
PostGolgi yeast: growth inhibition of a yeast mutant, post-Golgi transport screen | post-Golgi transport phenotypic cell assay | inhibition, % at 10 µM | hit rate 0.9% among 98,000 | AID 739;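 also: yeast cells grown in 1536-well plates; yeast grown about 18 h at 30C before absorbance read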
Each line names hits and unclear results; the compound was inactive in the other large screens. Rule as the data show it, unless noted: active = inhibition above about 30%; inactive = the rest.

CCCCn1c(=O)n(Cc2cccc(F)c2)c(=O)c2c1ncn2Cc1ccco1	PostGolgi ctrl 39.1
CC(=O)Nc1ccc(NS(=O)(=O)Cc2ccccc2)cc1	CYP2C19 inhib 58
COC(=O)c1sc(NC(=O)C2CCCCC2C(=O)O)c(C(=O)OC)c1C (stereo not drawn)	CYP2C9 inh 93
COc1ccc2c(c1OC)C(=O)OC2CC(=O)c1ccc(O)c(O)c1 (stereo not drawn)	CYP2C19 inhib 51
O=C(CSCCO)Nc1cc(C(F)(F)F)ccc1Cl	none
O=C(Nc1cccc(Cn2cccn2)c1)c1cc2c(s1)CCCC2	CYP2C19 inhib 54
COc1ccc(Nc2nc(N3CCCC3)nc(N3CCCC3)n2)c(OC)c1	none
Cc1noc(C(=O)N2CCN(c3ccc(F)cc3)CC2)c1Cl	none (no result: CYP2C19 inhib, CYP2C19 activ, CYP2C9 inh, CYP2C9 act)
COc1cc(C(c2sc3nc(C)nn3c2O)N2CCc3ccccc3C2)cc(OC)c1OC (stereo not drawn)	CYP2C19 inhib 84
Cc1cc(=O)oc(C)c1C(=O)N1CCc2c([nH]c3ccccc23)C1C(C)C (stereo not drawn)	CYP2C19 inhib 50
COc1ccc(C2=NOC(C(=O)Nc3cc(C)on3)C2)cc1 (stereo not drawn)	PostGolgi ctrl 35
OC12CCCCC1C(c1ccc3c(c1)OCO3)N(Cc1ccc(F)cc1)CC2 (stereo not drawn)	CYP2C19 inhib 72
N#Cc1c(NC(=O)CSCC(=O)O)sc2c1CCCC2	none
Cc1ccc2[nH]c3c(N4CCN(Cc5ccc6c(c5)OCO6)CC4)ncnc3c2c1	CYP2C19 inhib 50.0, CYP2C9 inh 88.1
O=C(OCc1ccccc1)c1cccc(-c2nnn(Cc3ccccc3)n2)c1	CYP2C9 inh 63
Cc1ccc(-c2cc(C(F)F)n3ncc(C(=O)Nc4ccc(S(=O)(=O)Nc5ccccc5C)cc4)c3n2)cc1	CYP2C9 inh 82
CCOC(=O)c1sc2nc(CC(=O)OC)nc(NCCN3CCOCC3)c2c1C	CYP2C19 inhib 54.5, CYP2C9 inh 50.8
O=C(N/N=C/c1ccco1)c1cc(-c2cccc3ccccc23)n[nH]1	none
CC(/C=N/N1CCN(c2ccccc2)CC1)=C\c1ccco1	CYP2C19 inhib 56
CCCOC(=O)c1ccc(-c2c(C)noc2-c2ccc(OC)cc2O)o1	CYP2C19 inhib 80.8, CYP2C9 inh 92.4
COc1cccc(C(=O)NCC(=O)N2CCC(C)CC2)c1	none
Cc1ccc(S(=O)(=O)Nc2ccc3c(c2)ncn3C(C)(C)C)cc1	CYP2C19 inhib 91.8, CYP2C9 inh 79.5
Cc1ccc(CNC(=O)CS(=O)Cc2nc(-c3ccccc3C)oc2C)cc1 (stereo not drawn)	none
Cn1c(SCC(=O)N2CCc3ccccc32)nc2cccnc21	CYP2C19 inhib 82.3
O=C(NCc1ccccc1)c1ccc(/C=N/O)nc1	CYP2C19 inhib 63
Cc1ccccc1NC1=C(Cl)C(=O)OC1OC(=O)c1ccco1 (stereo not drawn)	none
Clc1cccc(CSc2nnc([C@@H]3CCCN3)o2)c1	CYP2C19 inhib 94.1
Nc1c(C(=O)NCc2ccco2)sc2nc(N3CCOCC3)c3c(c12)CCCC3	CYP2C9 inh 56, PostGolgi ctrl 33
CN1CCN(CC(=O)N2c3ccccc3C(C)(c3ccccc3)CC2(C)C)CC1 (stereo not drawn)	PostGolgi ctrl 36
Cc1ccc(OCC(=O)Nc2ccc(N(C)C)cc2)cc1	CYP2C19 inhib 87.3
O=C(N/N=C/c1ccncc1)c1cc([N+](=O)[O-])cc([N+](=O)[O-])c1O	CYP2C19 inhib 56, CYP2C9 inh 100
Cc1ccc(SCCNC(=S)Nc2cc(C)ccc2C)cc1	CYP2C19 inhib 53.8
Cc1ccc(NC2SC(=O)N(Cc3cccc(C(=O)O)c3)C2=O)cc1 (stereo not drawn)	none
COc1cc(C2=NOC(C(=O)N3CCCc4ccccc43)C2)cc(OC)c1OC (stereo not drawn)	none
CCCCC(=O)Nc1ccc(NC(=O)c2cc(OC)c(OC)c(OC)c2)cn1	none
COc1ccc(S(=O)(=O)N(CC(N)=O)C2CCCCC2)cc1Cl	CYP2C19 inhib 72.4
CS(=O)(=O)Nc1ccc(C(=O)NCc2cccnc2)cc1	PostGolgi ctrl 31
CC1CCN(C(=O)CSc2nncn2-c2ccccn2)CC1	none
CCc1ccc(CN/C=C/C(=O)c2ccc(Br)cc2)cc1	none
Clc1ccc(-n2c(SC/C=C/c3ccccc3)nnc2-c2cccnc2)cc1	CYP2C19 inhib 56, PostGolgi ctrl 35
CCOc1ccc(NC(=O)NCC2CCN(c3ccc(OC)cc3)C2)cc1 (stereo not drawn)	none
Cc1ccc2nc(C3CCN(C(=O)c4ccco4)CC3)[nH]c2c1	none
COc1cccc(C2NC(=O)c3ccccc3O2)c1OC (stereo not drawn)	CYP2C19 inhib 86
CCC(Oc1ccccc1)C(=O)N1CCN(CC)CC1 (stereo not drawn)	none
CC(=O)c1c(C(C)=O)c(C)n(NC(=O)c2ccncc2)c1C	CYP2C19 inhib 89
CC(C)(C)OC(=O)N1CCCC1C(=O)NC(Cc1ccccc1)C(=O)O (stereo not drawn)	none
O=C(Nc1ccccc1)c1ccc(F)c(S(=O)(=O)N2CCOCC2)c1	CYP2C19 inhib 57, CYP2C9 inh 56
N#C/C(=C\c1ccc[nH]1)S(=O)(=O)c1ccccc1	CYP2C9 act 5.5
Cc1ccc(CN2CCNC(=O)C2CC(=O)O)o1 (stereo not drawn)	none
Cc1nn2c(-c3ccc(Cl)cc3Cl)nnc2s1	CYP2C19 inhib 52, PostGolgi ctrl 34
c1ccc(-c2nnn(C34CC5CC(CC(C5)C3)C4)n2)cc1	none
Cc1cc(C)n(-c2nnc(C)n2NS(=O)(=O)c2ccc(F)cc2)n1	none
COC(=O)c1scc(C)c1N/N=C(\C)c1cc(F)c(Cl)cc1F	none
COC(=O)c1ccc(NC(=O)CCn2cccc2)cc1	none
COC(=O)c1ccc(OC)c(CSc2nnc(COc3ccc(OC)cc3)o2)c1	CYP2C9 inh 69.1
Cc1ccccc1N(CC(=O)N/N=C/c1ccccc1Cl)C(=O)c1ccccc1	none
Cc1cccc(C)c1NC(=O)c1ccc(-n2cncn2)nc1	CYP2C19 inhib 93.1, CYP2C9 inh 65.8
CS(=O)CCC(NS(=O)(=O)c1ccccc1)C(=O)O (stereo not drawn)	none
CCOc1ccc(-n2ccnc2SCC(=O)Nc2nnc(C)s2)cc1	none
O=C(Nc1cccc(-c2cn3ccsc3n2)c1)c1ccccc1	CYP2C19 inhib 58.7, CYP2C9 inh 85.0
Cc1ccc(CSCCNS(C)(=O)=O)cc1	none
CC(=O)Nc1ccc(NC(=O)CN(c2cccc(C)c2)S(C)(=O)=O)cc1	CYP2C19 inhib 52
